Results taken from PubChem BioAssay AID504834 (National Center for Advancing Translational Sciences (NCATS), 2011).
Screen size: about 320,000 compounds; about 22,000 (6.9%) were called active. Where a call stands in place of a potency, no number is given. About 27% were inconclusive and are not listed. Calls come from the whole dose curve; as a rule, active = well fitted inhibition curve with a large enough effect; inconclusive = small, poorly fitted or top-dose-only effect, or another doubt; inactive = no such curve, though single readings can be large or run the other way. The full list was thinned out, with actives kept by preference.

test: Primary qHTS for delayed death inhibitors of the malarial parasite plastid, 96 hour incubation; conditions: P. falciparum luciferase reporter growth; series mostly up to 28.7 µM
From the text: The goal of this screen is to discover new antimalarial compounds that act by inhibiting the development of the apicoplast in the malarial parasite Plasmodium falciparum. The biochemical processes that make this organelle essential for erythrocytic stage parasites are not well understood. However, antibiotics such as azithromycin and tetracycline, which target the apicoplast translational machinery, have a potent antimalarial effect.
We have developed a cell-based assay that measures parasite growth based on the expression of an integrated copy of a firefly luciferase reporter. To detect small molecules that cause this "delayed death" phenotype, erythrocytes infected with the luciferase-expressing parasites were incubated with compounds for either one or two generations, corresponding to 48 and 96 hours, respectively. Compounds that inhibit parasite growth in the second generation, but not the first, should be enriched in antimalarials that target the apicoplast. Growth inhibition is detected by a decrease in luciferase activity.
Assay Provider: David Fidock and Eric Ekland, Columbia University
Keywords: NIH Roadmap, MLPCN, MLI, MLSMR, qHTS, NCGC, qHTS, malaria, luciferase, viability
Four microliters of infected erythrocytes (2% hematocrit, 0.05% parasitemia final concentration) in culture medium were dispensed and the plates incubated for 96 hours at 37 C in 5% CO2. Two microliters of luciferase detection reagent was added and luminescence was detected by a ViewLux (PerkinElmer) reader.
Potency is the fitted concentration of half-maximal effect.

Q: With O=S(=O)(NCCc1ccccn1)c1cc(Cl)cc(Cl)c1O as the compound, how does the Potency read?
A: inactive

Q: Which Potency does the source give for COc1ccc(-n2c(=O)[nH]c3cc(C(=O)NCCc4ccc(OC)c(OC)c4)ccc3c2=O)c(OC)c1 here?
A: inactive

Q: Which Potency does the source give for COc1cc(C(=O)NC(=S)NCc2ccco2)cc(OC)c1OC here?
A: inactive

Q: With CCOc1ccc(CN2CCC(n3nccc3NC(=O)C3CC3)CC2)cc1CO as the compound, how does the Potency read?
A: inactive

Q: With COc1ccc(/C=C(/NC(=O)c2ccco2)C(=O)Nc2ccc(C(C)=O)cc2)cc1 as the compound, how does the Potency read?
A: inactive

Q: With COc1ccc(/C=C/C(=O)c2ccc(NS(=O)(=O)c3ccc(C)cc3)cc2)cc1O as the compound, how does the Potency read?
A: 11.7 µM (active)

Q: Which Potency does the source give for O=C(NCCc1ccccc1)C1CC1 here?
A: inactive

Q: Which Potency does the source give for CCSc1nc2c(c(=O)[nH]1)C(c1cccnc1)C(C(=O)OC(C)C)=C(C)N2 (stereo not given) here?
A: 1.31 µM (active)

Q: With Cc1ccc(Cc2nnc(SCC(=O)Nc3ccccc3C)[nH]c2=O)cc1 as the compound, how does the Potency read?
A: inactive

Q: Which Potency does the source give for CC(C)(C)NC(=O)C(c1ccco1)N(Cc1ccc2c(c1)OCO2)C(=O)Cn1nnc2ccccc21 (stereo not given) here?
A: 14.7 µM (active)

Q: For CC1=C(C(=O)OC2CCCCC2)C(c2ccccc2F)NC(=O)N1 (stereo not given), which Potency is on record?
A: inactive

Q: With Cc1ccc(C(=O)N2CCCC(c3ccccc3)=N2)cc1 as the compound, how does the Potency read?
A: inactive

Q: Which Potency does the source give for CCc1ccc(CN(C)C(=O)CCc2nnc(-c3ccc(-c4ccccc4)cc3)o2)nc1 here?
A: 11.7 µM (active)

Q: Which Potency does the source give for CNC(=O)c1[nH]cnc1C(=O)N[C@@H](CC(C)C)C(=O)OC(C)(C)C here?
A: inactive

Q: For CCc1cccc(CC)c1NC(=S)Nc1ccc2cn[nH]c2c1, which Potency is on record?
A: inactive

Q: With CN1CCN(S(=O)(=O)c2cccc(C(=O)N3CCc4ccccc43)c2)CC1 as the compound, how does the Potency read?
A: inactive

Q: With COc1cc2ccccc2cc1C(=O)Nc1ccc(S(=O)(=O)Nc2cc(C)on2)cc1 as the compound, how does the Potency read?
A: inactive

Q: With COc1cc(/C=C2\CCCc3c2nc2ccccc2c3C(=O)O)cc(Cl)c1O as the compound, how does the Potency read?
A: inactive

Q: For O=S(=O)(c1ccc(F)cc1)N1CCN(C(=S)NCc2ccco2)CC1, which Potency is on record?
A: 0.657 µM (active)

Q: With O=C(OCc1ccc([N+](=O)[O-])cc1)C1CC(=O)N(Cc2ccccc2Cl)C1 (stereo not given) as the compound, how does the Potency read?
A: inactive

Q: Which Potency does the source give for CCOc1ccccc1NC(=O)Cn1ncc2ccc([N+](=O)[O-])cc21 here?
A: inactive

Q: With O=C(C1CCCO1)N1CCN(S(=O)(=O)c2ccc(Br)cc2)CC1 (stereo not given) as the compound, how does the Potency read?
A: inactive

Q: Which Potency does the source give for C=CCNc1scc(-c2ccccc2)[n+]1CC=C here?
A: inactive

Q: Which Potency does the source give for Cc1nn(C)c(C)c1NS(=O)(=O)c1ccc(OC(F)(F)F)cc1 here?
A: inactive

Q: Which Potency does the source give for COC(=O)c1ccc(S(=O)(=O)N(CCO)Cc2ccccc2)n1C here?
A: inactive

Q: Which Potency does the source give for CCOC(=O)c1cc2n(c1N)-c1ccccc1C2=O here?
A: inactive

Q: For Cc1cc(NC(=O)c2ccco2)c(=O)n(Cc2c(F)cccc2Cl)c1, which Potency is on record?
A: inactive

Q: For C#CCOCCOCCOCCNc1nc(N2CCN(C(=O)Cn3cc(CCCCN)nn3)CC2)nc(N2CCN(C(=O)[C@H](CCCCN)n3cc(CCC(=O)O)nn3)CC2)n1, which Potency is on record?
A: inactive

Q: For COCCn1c(CN2CCC(Cc3ccccc3)CC2)nc2c1c(=O)n(C)c(=O)n2C, which Potency is on record?
A: 5.22 µM (active)

Q: With c1ccc(-c2cc(-c3ccccc3)[nH]n2)cc1 as the compound, how does the Potency read?
A: inactive

Q: Which Potency does the source give for CCc1ccc(N(CC(=O)NCc2cccnc2)S(=O)(=O)c2ccccc2)cc1 here?
A: inactive

Q: With OC(COc1ccc(Br)cc1)CN1CCCC1 (stereo not given) as the compound, how does the Potency read?
A: inactive

Q: With Cc1nc2ccc(S(=O)(=O)NCC(=O)O)cc2s1 as the compound, how does the Potency read?
A: 16.5 µM (active)

Q: Which Potency does the source give for CN(C)c1ccc(/C=C/C(=O)c2ccc(O)cc2)cc1[N+](=O)[O-] here?
A: inactive

Q: For COc1ccc2c3c(c(=O)oc2c1)C1O[C@](CCCCN2C(=O)c4ccccc4C2=O)(Cc2c1ccc1ccccc21)O3, which activity change, negative = inhibition is on record?
A: 49.1% [at 5.75 µM] (inactive)

Q: For CCOC(=O)CSc1nc2ccc(C)cc2n2cnnc12, which Potency is on record?
A: inactive

Q: For COc1ccccc1CCC(=O)OCC(=O)N1CCN(S(=O)(=O)c2ccc(C)cc2C)CC1, which Potency is on record?
A: inactive

Q: For COc1ccc2c(c1)N(C)/C(=C1/SC(=S)N(NC(C)=O)C1=O)S2, which Potency is on record?
A: inactive

Q: For CC(=O)c1ccc(OCC(O)CN2CCN(S(=O)(=O)c3cccc(Br)c3)CC2)cc1 (stereo not given), which Potency is on record?
A: inactive

Q: For Oc1ccc(N=Nc2nccs2)c(O)c1, which Potency is on record?
A: 11.7 µM (active)

Q: For O=C(Nc1ccc2c(c1)CCC2)c1cccc(S(=O)(=O)Nc2ccccc2Cl)c1, which Potency is on record?
A: inactive

Q: Which Potency does the source give for CCc1ccc(NC(=O)CS(=O)CC(=O)N2CCN(c3ccccc3F)CC2)cc1 (stereo not given) here?
A: inactive

Q: Which Potency does the source give for Cc1ccc(N2C(=O)NC(=O)C(CCc3ccncc3)(Cc3cccc(Cl)c3Cl)C2=O)cc1 (stereo not given) here?
A: 11.7 µM (active)

Q: With CCOC(=O)C1CCN(C(=O)Cn2nc(C)c3c(C)n(-c4ccccc4)nc3c2=O)CC1 as the compound, how does the Potency read?
A: inactive

Q: Which Potency does the source give for COCc1cc(C)n(CC(=O)NCC2CCCO2)c(=O)c1C#N (stereo not given) here?
A: inactive

Q: Which Potency does the source give for O=C(NNS(=O)(=O)c1ccccc1C(F)(F)F)c1cc2ncc(C(F)(F)F)cc2s1 here?
A: inactive

Q: Which Potency does the source give for N#Cc1ccc(-c2nc3cc(C#N)c(C#N)cc3nc2-c2ccccc2)cc1C#N here?
A: 5.22 µM (active)

Q: For CCOc1ccc(NC(=S)N2CCC(NC(=O)c3ccccc3)CC2)cc1, which Potency is on record?
A: inactive

Q: With Cc1ccc(NC(=O)CCC(=O)c2ccc(Br)cc2)cc1 as the compound, how does the Potency read?
A: inactive

Q: Which Potency does the source give for O=S(=O)(NCc1cccnc1)c1ccc(Br)s1 here?
A: inactive

Q: For COc1ccc(NC(=O)c2cnc(NS(=O)(=O)c3ccccc3)nc2)cc1, which Potency is on record?
A: inactive

Q: For CC(C)Cn1c(=O)c2ccccc2n2c(CCC(=O)NCc3ccccn3)nnc12, which Potency is on record?
A: 13.1 µM (active)

Q: For CC(C)C[C@H](NC(=O)N1CCn2c1nc1ccccc12)C(=O)NC1CC1, which Potency is on record?
A: inactive

Q: For CCOc1ccc(NC(=O)c2ccc(NC(=O)CN3C(=O)C(=O)N(CC(C)C)C3=O)cc2)cc1, which Potency is on record?
A: inactive

Q: Which Potency does the source give for CCC(C)N(C(=O)COC(=O)c1nc(Cl)ccc1Cl)C1CCS(=O)(=O)C1 (stereo not given) here?
A: inactive

Q: Which Potency does the source give for COc1ccc(C(=O)c2c(C)c(CCC#N)n3ccccc23)c(OC)c1 here?
A: inactive

Q: With COC(=O)c1ccccc1N=Nc1c(C)[nH][nH]c1=O as the compound, how does the Potency read?
A: inactive

Q: Which Potency does the source give for CCOC(=O)c1nc(C)n(-c2ccc(Cl)cc2Cl)n1 here?
A: inactive

Q: Which Potency does the source give for Cc1ccc2nc(C)c3c(c2c1)N(c1ccccc1)CC3 here?
A: 6.57 µM (active)

Q: With C=CCc1ccccc1OCC(O)CN1CCN(CCO)CC1 (stereo not given) as the compound, how does the Potency read?
A: inactive

Q: Which Potency does the source give for COc1ccc(OC)c(-c2csc(-c3cccs3)n2)c1 here?
A: inactive

Q: Which Potency does the source give for COc1cccc(/C=N/Nc2cc(C)nc(-c3ccccc3O)n2)c1O here?
A: 0.37 µM (active)

Q: For CCC(C)C(N=C1NS(=O)(=O)c2ccccc21)C(=O)N1CCC(C)CC1 (stereo not given), which Potency is on record?
A: inactive

Q: With CCOc1ccc(-c2cc(C)[n+](CCN(CC)CC)c(-c3ccc(OCC)cc3)c2)cc1 as the compound, how does the Potency read?
A: 0.37 µM (active)

Q: For CSc1ccccc1NC(=O)C(C)N1C(=O)c2ccccc2S1(=O)=O (stereo not given), which Potency is on record?
A: inactive
